We go through eight compounds from PubChem BioAssay (Tox21).

Values without a mark were called inactive. Records with an inconclusive call do not appear. The source made the active and inactive calls. Unless noted, calls come from the whole dose curve; as a rule, active = well fitted curve in the direction sought with a large enough effect in the repeat runs; inconclusive = weak or mixed curves; inactive = no such curve, though single readings can be large; an effect the other way counts as inactive or inconclusive.

The target of assay [1] is Progesterone receptor (Homo sapiens) (UniProt P06401). Put plainly: qHTS assay to identify small molecule agonists of the progesterone receptor (PR) signaling pathway (AID 1346784; calls by dose curve; note: nearly all actives have a fitted effect of over 30% in size; note: potency is the fitted concentration of half-maximal effect). A digest of the protocol:
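Reporter assay, GripTite PR-UAS-bla HEK 293T cells: 16 hr exposure to DMSO-dissolved compounds at 37C, 5% CO2, in steroid-depleted (2% charcoal-stripped FBS) medium; beta-lactamase measured by FRET fluorescence.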
On the technique in general: Quantitative high-throughput screening tests each substance at several concentrations.

For assay [2] the target is unchanged. Put plainly: qHTS assay to identify small molecule antagonists of the progesterone receptor (PR) signaling pathway (AID 1346795; active = well fitted inhibition curve with a large enough effect in the signal ratio in the repeat runs, not every such curve was filed as active; the % refers to the signal ratio). A digest of the protocol: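 Stimulus R5020 at 1 nM final; cells HEK293T PR-UAS-bla; medium with 2% charcoal-stripped FBS; compound exposure 16 hr at 37C, 5% CO2; detection by FRET beta-lactamase substrate, 2 hr, room temperature.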

Assay [3] can be described thus: qHTS assay to identify small molecule antagonists of the progesterone receptor (PR) signaling pathway - cell viability counter screen (AID 1346798). Note: series mostly up to about 92 µM; nearly all actives have a fitted effect of over 50% in size. A digest of the protocol: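 In the same plates used for the beta-lactamase readout, cell viability of compound- and R5020-treated PR-UAS-bla HEK293T cells (16 hr, 37C) was assessed by CellTiter-Glo luminescence.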
A short description of assay [4]: qHTS assay to identify small molecule agonists of the progesterone receptor (PR) signaling pathway - cell viability counter screen (AID 1346799; calls by dose curve; note: nearly all actives have a fitted effect of over 45% in size). The gist of the method: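 Multiplexed viability read: CellTiter-Glo luminescence, 30 min RT, following LiveBLAzer FRET measurement on PR-UAS-bla HEK293T cells exposed to compounds 16 hr.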
The nature of assay [5]: qHTS assay to identify small molecule antagonists of the TGF-beta/Smad signaling pathway - cell viability counter screen (AID 1346824). Note: nearly all actives have a fitted effect of over 50% in size. The gist of the method:
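SBE-bla HEK 293T cells were plated overnight at 37 C, then given compounds in DMSO plus TGF-beta1 (added as 0.25 ng/mL solution) for 5 hr. After the bla read, CellTiter-Glo was added to the same wells and luminescence read after 30 min at room temperature.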

Assay [6] can be described thus: qHTS assay to identify small molecule agonists of the TGF-beta/Smad signaling pathway - cell viability counter screen (AID 1346829). Note: top concentration of the series differs between compounds; nearly all actives have a fitted effect of over 45% in size. The gist of the method:
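In parallel with the Smad reporter read, viability of HEK 293T cells stably carrying SBE-bla is quantified by ATP luminescence following 5 hr compound treatment.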

Assay [7] in a line: qHTS assay to identify small molecule agonists of the TGF-beta/Smad signaling pathway (AID 1346859; active = well fitted activation curve with a large enough effect in the signal ratio in the repeat runs, not every such curve was filed as active; the % refers to the signal ratio; note: series mostly up to about 77 µM). A digest of the protocol: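 Screening used HEK 293T SBE-bla cells at 4,000/well. Test agents: 5 hr, 37 C. Detection: FRET substrate, 2 hr RT, then excitation 405 nm with emissions at 460 and 530 nm.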
The target in assay [8] is Thyrotropin-releasing hormone receptor (Homo sapiens) (UniProt P34981). In words: qHTS assay to identify small molecule antagonists of the thyrotropin-releasing hormone receptor (TRHR) signaling pathway (AID 1346877; active = well fitted inhibition curve with a large enough effect in the repeat runs, not every such curve was filed as active; note: series mostly up to about 51 µM). A digest of the protocol: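 Overnight-plated (18 h, 37 °C) HEK293 cells expressing TRHR were dye-loaded 2 h, treated with compound, then stimulated with TRH at 1 nM final. Fluorescence intensity was captured every second for 3 min.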

For assay [9] the target is unchanged. In words: qHTS assay to identify small molecule agonists of the thyrotropin-releasing hormone receptor (TRHR) signaling pathway (AID 1346891; calls by dose curve; note: series mostly up to about 58 µM). The gist of the method: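 Readout was intracellular calcium fluorescence in TRHR-Hek293 cells. Cells were incubated 18 h, dye-loaded 2 h at 37 °C, and treated with compound in agonist mode.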
The nature of assay [10]: Human pregnane X receptor (PXR) small molecule agonists, qHTS cell viability counter screen (AID 1346977). Note: nearly all actives have a fitted effect of over 50% in size. A digest of the protocol:
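In each well, the PXR reporter HepG2 line was checked for viability: CellTiter-Fluor reagent added 23hr post-dosing, fluorescence read after 1hr incubation at 37C.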

A short description of assay [11]: Caspase-3/7 induction in HepG2 cells by small molecules, qHTS assay (AID 1346978). Note: nearly all actives have a fitted effect of over 15% in size. The gist of the method:
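Wild-type HepG2 cells (2,000/well) were settled 5 h at 37 C, 5% CO2, then exposed to compounds in DMSO for 17 h. Caspase-3/7 activity was read by luminescence 30 min after adding Caspase-Glo 3/7 reagent at room temperature.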

Assay [12] is described as follows: Caspase-3/7 induction in CHO-K1 cells by small molecules, qHTS cell viability counter screen (AID 1346979). Note: nearly all actives have a fitted effect of over 35% in size. A digest of the protocol:
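Following a 5hr settling period, CHO-K1 cells at 1,500 per well received DMSO-dissolved compounds. Cell viability was quantified 16hr later by CellTiter-Fluor fluorescence, measured after 1hr with reagent at 37C.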

Assay [13] can be described thus: Caspase-3/7 induction in CHO-K1 cells by small molecules, qHTS assay (AID 1346980). Note: nearly all actives have a fitted effect of over 15% in size. The gist of the method:
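Wild-type cells were seeded at 1,500 per well and settled 5 hr at 37 C, 5% CO2, then exposed to DMSO-dissolved compounds for 17 hr. Caspase-Glo 3/7 reagent was added, and luminescence was read after 30min at room temperature.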

The nature of assay [14]: Caspase-3/7 induction in HepG2 cells by small molecules, qHTS cell viability counter screen (AID 1346981). Note: series mostly up to about 92 µM; nearly all actives have a fitted effect of over 30% in size. A digest of the protocol:
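Treatment of HepG2 cells with DMSO-delivered compounds ran 16 hr at 37 C following a 5-hr pre-incubation of 2,000 cells/well. CellTiter-Fluor fluorescence, read after 1 hr, served as the viability measure in a qHTS format.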

For assay [15], the target named is Cytochrome P450 2D6 (Homo sapiens) (UniProt P10635). Put plainly: Cytochrome P450 Family 2 Subfamily D Member 6 (CYP2D6) small molecule antagonists: luciferase reporter qHTS assay (AID 1671196). Note: series mostly up to about 120 µM; nearly all actives have a fitted effect of over 50% in size. The gist of the method: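 Chemicals tested for interference with CYP2D6 activity; proluciferin substrate, NADPH regeneration, 1 h at room temperature, luminescent detection.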
A general note: A reporter such as luciferase makes a cellular process visible.

The target of assay [16] is Cytochrome P450 2C19 (Homo sapiens) (UniProt P33261). In words: Cytochrome P450 Family 2 Subfamily C Member 19 (CYP2C19) small molecule antagonists: luciferase reporter qHTS assay (AID 1671197). Note: series mostly up to about 120 µM; nearly all actives have a fitted effect of over 65% in size. The gist of the method: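 Compounds were tested on CYP2C19 activity via proluciferin conversion to luciferin. The 37C, 1 h reaction followed NADPH addition; detection reagent stopped it.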

Assay [17] has as its target Nuclear receptor subfamily 1 group I member 2 (Rattus norvegicus) (UniProt Q9R1A7). Put plainly: Rat pregnane X receptor (rPXR) activation by small molecules, qHTS assay (AID 1346983). Note: nearly all actives have a fitted effect of over 20% in size. The following applies: rPXR luciferase reporter cells, One-Glo luminescence, 24 h; hits give high values. A digest of the protocol: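 Cell-based rPXR luciferase reporter assay, 2,000 cells per well, rested 5hr at 37 C before compound addition in DMSO, then 24 hr at 37 C. One-Glo reagent was added and luminescence read after 30 min at room temperature.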

In assay [18] the target is Nuclear receptor subfamily 1 group I member 2 (Homo sapiens) (UniProt O75469). In words: CYP3A4 induction through human pregnane X receptor (PXR) by small molecules, qHTS assay (AID 1346984). Note: nearly all actives have a fitted effect of over 40% in size. A digest of the protocol:
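After 24 h at 37C with compound, DPX-2 cells (HepG2, co-transfected PXR response element and CYP3A4 promoter-luciferase) got 3uM final P450-Glo Luciferin-IPA for 3 h; One-Glo luminescence followed.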

Assay [19] has the same target. In words: Human pregnane X receptor (PXR) activation by small molecules, qHTS assay (AID 1346985). Note: nearly all actives have a fitted effect of over 40% in size. A digest of the protocol: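 DPX-2 cells (HepG2 co-transfected with a PXR response element and a CYP3A4-promoter luciferase construct) were seeded at 2,000 per well, rested 5 hr at 37C, then exposed to DMSO-dissolved compounds for 24 hr. Activation was read as luciferase luminescence.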

Assay [20] shares this target. Put plainly: Human pregnane X receptor (PXR) small molecule agonists, qHTS assay (AID 1346982). Note: nearly all actives have a fitted effect of over 35% in size. Note: potency is the fitted concentration of half-maximal effect. The gist of the method: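 Stable HepG2 line reporting PXR-mediated CYP3A4 expression via luciferase. Treatment: 24 hr with compounds in DMSO at 37 C. Detection: ONE-Glo luminescence.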
% is set by controls: 0 for no effect and ±100 for the full control effect.

Chain of Nuclear receptor subfamily 1 group I member 2 (Homo sapiens) (O75469 whole entry, looked up): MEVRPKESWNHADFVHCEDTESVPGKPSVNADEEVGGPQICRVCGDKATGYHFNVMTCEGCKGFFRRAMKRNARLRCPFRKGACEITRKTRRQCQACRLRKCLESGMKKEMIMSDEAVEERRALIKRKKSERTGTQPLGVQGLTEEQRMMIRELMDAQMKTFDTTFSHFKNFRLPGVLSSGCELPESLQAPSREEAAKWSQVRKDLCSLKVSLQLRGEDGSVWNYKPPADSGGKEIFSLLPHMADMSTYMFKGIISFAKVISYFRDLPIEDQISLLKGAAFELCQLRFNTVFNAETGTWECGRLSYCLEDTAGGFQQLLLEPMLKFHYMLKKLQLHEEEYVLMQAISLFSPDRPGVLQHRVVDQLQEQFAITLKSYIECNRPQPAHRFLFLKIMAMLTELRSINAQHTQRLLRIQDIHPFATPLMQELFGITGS
Chain of Cytochrome P450 2D6 (Homo sapiens) (P10635 whole entry, looked up): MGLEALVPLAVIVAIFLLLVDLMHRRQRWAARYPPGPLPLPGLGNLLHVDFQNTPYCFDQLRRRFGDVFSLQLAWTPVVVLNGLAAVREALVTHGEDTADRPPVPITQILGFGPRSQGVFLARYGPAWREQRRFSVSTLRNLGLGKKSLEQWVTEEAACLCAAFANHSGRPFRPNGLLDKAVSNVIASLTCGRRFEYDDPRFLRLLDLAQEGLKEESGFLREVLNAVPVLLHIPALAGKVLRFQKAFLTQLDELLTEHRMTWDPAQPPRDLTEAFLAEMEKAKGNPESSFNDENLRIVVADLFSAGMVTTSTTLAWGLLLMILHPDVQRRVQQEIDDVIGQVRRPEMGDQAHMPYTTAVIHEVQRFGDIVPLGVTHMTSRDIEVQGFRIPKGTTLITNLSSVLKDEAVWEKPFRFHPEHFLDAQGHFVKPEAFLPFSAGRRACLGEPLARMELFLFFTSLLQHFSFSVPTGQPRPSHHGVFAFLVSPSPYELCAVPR
Chain of Nuclear receptor subfamily 1 group I member 2 (Rattus norvegicus) (Q9R1A7 whole entry, looked up): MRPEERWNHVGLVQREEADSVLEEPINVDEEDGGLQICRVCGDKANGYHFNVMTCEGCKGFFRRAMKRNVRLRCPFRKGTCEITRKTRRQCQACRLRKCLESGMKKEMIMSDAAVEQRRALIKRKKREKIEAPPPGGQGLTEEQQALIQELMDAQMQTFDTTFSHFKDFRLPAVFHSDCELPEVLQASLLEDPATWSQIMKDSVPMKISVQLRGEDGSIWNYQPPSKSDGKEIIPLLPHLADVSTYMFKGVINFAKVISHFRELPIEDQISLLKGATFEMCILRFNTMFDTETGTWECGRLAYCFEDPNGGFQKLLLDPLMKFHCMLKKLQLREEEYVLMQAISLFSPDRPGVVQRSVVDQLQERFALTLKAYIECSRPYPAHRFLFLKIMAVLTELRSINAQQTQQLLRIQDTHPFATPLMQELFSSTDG
Chain of Cytochrome P450 2C19 (Homo sapiens) (P33261 whole entry, looked up): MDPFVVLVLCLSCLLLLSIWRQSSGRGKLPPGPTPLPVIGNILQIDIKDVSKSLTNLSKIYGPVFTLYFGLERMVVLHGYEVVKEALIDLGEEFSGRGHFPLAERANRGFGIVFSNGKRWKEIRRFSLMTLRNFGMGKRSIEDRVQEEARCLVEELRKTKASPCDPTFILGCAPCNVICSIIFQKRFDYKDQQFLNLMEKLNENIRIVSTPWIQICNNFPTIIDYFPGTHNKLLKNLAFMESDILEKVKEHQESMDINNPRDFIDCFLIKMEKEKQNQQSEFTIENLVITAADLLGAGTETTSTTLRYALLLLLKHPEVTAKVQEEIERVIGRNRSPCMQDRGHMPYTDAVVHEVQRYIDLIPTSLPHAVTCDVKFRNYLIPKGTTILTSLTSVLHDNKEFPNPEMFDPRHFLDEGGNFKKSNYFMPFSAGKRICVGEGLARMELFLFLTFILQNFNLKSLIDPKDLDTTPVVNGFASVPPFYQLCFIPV
Chain of Progesterone receptor (Homo sapiens) (P06401 whole entry, looked up): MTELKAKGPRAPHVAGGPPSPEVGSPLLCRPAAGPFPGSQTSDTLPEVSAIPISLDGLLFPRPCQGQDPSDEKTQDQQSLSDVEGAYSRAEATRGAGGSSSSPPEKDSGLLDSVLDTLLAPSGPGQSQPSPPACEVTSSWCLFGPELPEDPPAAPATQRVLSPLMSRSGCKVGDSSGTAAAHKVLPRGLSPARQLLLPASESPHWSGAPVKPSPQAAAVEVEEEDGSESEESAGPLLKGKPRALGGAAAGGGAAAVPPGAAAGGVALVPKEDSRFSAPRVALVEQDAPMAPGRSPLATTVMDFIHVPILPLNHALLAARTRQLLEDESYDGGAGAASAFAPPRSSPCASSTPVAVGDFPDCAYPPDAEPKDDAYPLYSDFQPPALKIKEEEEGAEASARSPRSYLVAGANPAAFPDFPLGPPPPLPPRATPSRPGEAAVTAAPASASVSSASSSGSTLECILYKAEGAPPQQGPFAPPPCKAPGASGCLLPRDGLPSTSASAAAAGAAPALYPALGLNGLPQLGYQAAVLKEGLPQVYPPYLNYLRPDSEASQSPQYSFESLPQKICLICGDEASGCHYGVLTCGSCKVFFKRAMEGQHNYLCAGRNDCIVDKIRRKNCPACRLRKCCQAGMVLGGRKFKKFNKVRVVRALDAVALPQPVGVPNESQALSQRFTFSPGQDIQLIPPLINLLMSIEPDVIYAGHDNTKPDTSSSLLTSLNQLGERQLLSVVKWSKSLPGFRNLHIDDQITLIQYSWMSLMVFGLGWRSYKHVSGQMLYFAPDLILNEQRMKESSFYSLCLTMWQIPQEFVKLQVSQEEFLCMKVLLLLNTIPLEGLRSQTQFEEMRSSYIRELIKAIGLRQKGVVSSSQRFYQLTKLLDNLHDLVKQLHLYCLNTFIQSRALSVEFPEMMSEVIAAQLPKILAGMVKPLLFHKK
Chain of Thyrotropin-releasing hormone receptor (Homo sapiens) (P34981 whole entry, looked up): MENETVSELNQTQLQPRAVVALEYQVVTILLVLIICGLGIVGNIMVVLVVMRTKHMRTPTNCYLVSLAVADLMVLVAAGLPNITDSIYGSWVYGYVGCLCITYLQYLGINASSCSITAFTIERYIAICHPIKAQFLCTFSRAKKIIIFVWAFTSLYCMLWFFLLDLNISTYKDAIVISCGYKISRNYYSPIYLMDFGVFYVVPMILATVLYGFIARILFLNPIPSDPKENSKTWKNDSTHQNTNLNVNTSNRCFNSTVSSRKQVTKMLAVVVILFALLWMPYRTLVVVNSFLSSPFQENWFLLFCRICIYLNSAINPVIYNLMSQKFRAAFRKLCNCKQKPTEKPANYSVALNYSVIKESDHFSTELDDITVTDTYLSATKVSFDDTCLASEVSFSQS

For `COc1cc2c(cc1OC)C(=O)CC2`, the Potency entry in [1], in [2], in [3], in [4], in assay [10] and in [11] was “inactive” throughout. Further, the Potency result in assay [12], in assay [14], in [15] and in [16] was “inactive” in each case. Moreover, the outcome in assay [5], in [6], in assay [7], in assay [8], in [9] and in assay [13] was inactive.

Turning to `CC(=O)CCCCn1c(=O)c2c(ncn2C)n(C)c1=O`, the Potency result in assay [1], in [2], in assay [3], in assay [4], in [10] and in assay [11] was “inactive” each time. Besides, the Potency result in assay [12], in [14], in assay [18], in assay [19], in assay [15] and in assay [16] was “inactive” each time. Further, the outcome in [5], in assay [6], in assay [7], in [8], in [9] and in assay [13] was inactive. In addition, in assay [17], the max activation was -1.72%.

For `BrCCCCCBr`, the Potency entry in assay [1], in assay [2], in [3], in assay [4], in [10] and in [12] was “inactive” each time. Also, the Potency entry in [14], in [20], in [15] and in assay [16] was “inactive” each time. In addition, the compound was classed as inactive in assay [5], in assay [6], in [7], in assay [8], in assay [9] and in assay [13].

As to `C[C@H](CCC(=O)O)[C@H]1CC[C@H]2[C@@H]3C(=O)C[C@@H]4CC(=O)CC[C@]4(C)[C@H]3CC(=O)[C@]12C`, the Potency entry in [1], in [2], in [3], in assay [4], in [10] and in [11] was “inactive” each time. For the same compound, the Potency result in [12], in [14], in [20], in assay [18], in assay [19] and in [16] was “inactive” in each case. The result in assay [5], in assay [6], in assay [7], in assay [8], in [9] and in [13] was inactive. In [17], the max activation is -0.558%.

`NS(=O)(=O)c1cc2c(cc1Cl)CN(C1CCCCC1)C2=O`: the Potency result in assay [1], in assay [2], in [3], in assay [4], in assay [10] and in [11] was “inactive” throughout. For the same compound, the Potency result in assay [12], in assay [14], in assay [15] and in [16] was “inactive” each time. For the same compound, the compound was called inactive in assay [5], in assay [6], in [7], in [8], in [9] and in assay [13]. Besides, in assay [20], the Potency is 29.8 µM (active).

For the compound `CCN(CC)CC(=O)Nc1c(C)cccc1C`, the Potency result in [1], in [2], in assay [3], in [4], in assay [10] and in assay [11] was “inactive” throughout. The Potency result in [12] and in assay [14] was “inactive” in each case. Moreover, the outcome in assay [5], in assay [6], in assay [7], in [8], in assay [9] and in assay [13] was inactive.

Take `CCCCCCCC/C=C\CCCCCCCC(=O)OCCCC`: the Potency in assay [1] is 1.24 µM (active). Besides, the activity change, negative = inhibition in assay [2] was -2.42% [at 18.9 µM]; in assay [16], -24.4% [at 23.6 µM]. Besides, the activity change, negative = cytotoxicity was 0.852% [at 18.9 µM] in [3]; 0% [at 19 µM] in [4]; 0.118% [at 15.8 µM] in assay [6]; 1.78% [at 19 µM] in [10]; 3.24% [at 19 µM] in assay [12]; 2.37% [at 19 µM] in assay [14]. Moreover, in assay [5], the viability change, negative = cytotoxic is 2.1% [at 15.8 µM]. The activation in assay [7] is -1.96% [at 15.8 µM]; in assay [9] it was 0.159% [at 11.8 µM]; in assay [20] it was 3.05% [at 19 µM]. The activity, negative = inhibition in [8] is 8.97% [at 10.5 µM]. Further, the caspase activation in [11] was 0.919% [at 19 µM]. Also, the caspase-3/7 activation in assay [13] was -0.343% [at 19 µM].

Take `Cc1cccc(C)c1NC(=O)c1ccccc1C(=O)O`: the Potency entry in assay [1], in assay [2], in assay [3], in assay [4], in assay [10] and in assay [11] was “inactive” throughout. Besides, the Potency result in assay [14], in assay [20], in [18], in assay [19] and in assay [16] was “inactive” throughout. Moreover, the outcome in assay [5], in assay [6], in [7], in assay [8], in assay [9] and in assay [13] was inactive. The max activation in assay [17] is -1.88%.
